Results as given in publication PMC7862700, “An all-to-all approach to the identification of sequence-specific readers for epigenetic DNA modifications on cytosine”.

Legend:
Test in all cases: DAPPL (digital affinity profiling via proximity ligation, sequencing); 10 mM Tris-HCl pH 7.5, 50 mM NaCl, 1 mM DTT, 4% glycerol, room temperature, 30 min; GST-TFs on glutathione beads, 16-mer random dsDNA library, 0.1% formaldehyde crosslink after washing; high values mean tight binding
FLI1 = target: T1, FLI1 (Homo sapiens, UniProt Q01543 1-452); settings: protein: recombinant; tags: N-terminal GST; dsDNA, one strand shown
T1 sequence: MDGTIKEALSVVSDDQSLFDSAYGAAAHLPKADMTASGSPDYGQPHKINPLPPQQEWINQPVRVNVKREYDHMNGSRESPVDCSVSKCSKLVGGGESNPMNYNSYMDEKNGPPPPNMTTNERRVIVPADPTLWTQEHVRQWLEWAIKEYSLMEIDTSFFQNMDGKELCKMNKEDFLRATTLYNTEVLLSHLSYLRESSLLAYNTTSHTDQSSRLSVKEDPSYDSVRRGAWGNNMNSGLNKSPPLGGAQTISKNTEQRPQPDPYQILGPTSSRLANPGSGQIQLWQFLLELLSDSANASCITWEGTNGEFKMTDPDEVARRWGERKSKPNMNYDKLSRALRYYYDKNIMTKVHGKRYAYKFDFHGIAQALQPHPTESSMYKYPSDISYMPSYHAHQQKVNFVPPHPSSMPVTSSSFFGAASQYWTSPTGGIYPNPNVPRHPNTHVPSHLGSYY
Outline: (§1)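 A tag-only sample was pooled with DNA-barcoded human transcription factors that had been expressed in yeast as GST fusions and captured on glutathione beads. The pools were incubated for 30 min at room temperature with 200 nmole of a random double-stranded 16-mer DNA library in Tris/NaCl/DTT/glycerol buffer, then washed, crosslinked with 0.1% formaldehyde, proximity-ligated (BsaI/T4 ligase, 1 h, 37 °C), PCR-amplified and sequenced on an Illumina NextSeq500. Binding signal is each hexamer's read frequency for a factor divided by its frequency for the tag-only sample.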

ELK1 = target: T2, ELK1 (Homo sapiens, UniProt P19419 1-428); settings: protein: recombinant; tags: N-terminal GST; dsDNA, one strand shown
T2 sequence: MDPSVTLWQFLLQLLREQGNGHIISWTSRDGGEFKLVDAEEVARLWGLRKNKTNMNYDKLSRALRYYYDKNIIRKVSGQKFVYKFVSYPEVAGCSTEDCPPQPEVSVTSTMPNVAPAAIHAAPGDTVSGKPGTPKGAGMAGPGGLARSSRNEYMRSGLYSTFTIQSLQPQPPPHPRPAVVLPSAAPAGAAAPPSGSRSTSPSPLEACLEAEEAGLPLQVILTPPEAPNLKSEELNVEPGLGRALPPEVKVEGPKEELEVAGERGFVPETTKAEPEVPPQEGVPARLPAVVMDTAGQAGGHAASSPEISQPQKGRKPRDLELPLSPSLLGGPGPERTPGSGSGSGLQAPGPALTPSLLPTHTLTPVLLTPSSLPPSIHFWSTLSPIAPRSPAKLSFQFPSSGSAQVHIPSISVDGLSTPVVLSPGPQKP
Outline: as §1

GABPA = target: T3, GABPA (Homo sapiens, UniProt Q06546 1-454); settings: protein: recombinant; tags: N-terminal GST; dsDNA, one strand shown
T3 sequence: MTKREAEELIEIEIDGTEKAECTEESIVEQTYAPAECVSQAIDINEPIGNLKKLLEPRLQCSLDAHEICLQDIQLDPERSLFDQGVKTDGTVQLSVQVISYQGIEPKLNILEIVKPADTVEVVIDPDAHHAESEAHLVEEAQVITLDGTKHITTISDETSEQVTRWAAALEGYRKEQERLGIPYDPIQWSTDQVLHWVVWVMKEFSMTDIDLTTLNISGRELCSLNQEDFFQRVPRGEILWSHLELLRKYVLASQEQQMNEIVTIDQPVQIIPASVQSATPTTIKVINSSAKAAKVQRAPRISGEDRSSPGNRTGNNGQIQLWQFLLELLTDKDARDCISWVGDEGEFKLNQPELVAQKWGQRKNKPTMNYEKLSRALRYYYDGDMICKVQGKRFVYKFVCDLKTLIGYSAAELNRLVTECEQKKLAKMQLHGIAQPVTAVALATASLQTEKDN
Outline: as §1

ERG = target: T4, ERG (Homo sapiens, UniProt P11308 1-479); settings: protein: recombinant; tags: N-terminal GST; dsDNA, one strand shown
T4 sequence: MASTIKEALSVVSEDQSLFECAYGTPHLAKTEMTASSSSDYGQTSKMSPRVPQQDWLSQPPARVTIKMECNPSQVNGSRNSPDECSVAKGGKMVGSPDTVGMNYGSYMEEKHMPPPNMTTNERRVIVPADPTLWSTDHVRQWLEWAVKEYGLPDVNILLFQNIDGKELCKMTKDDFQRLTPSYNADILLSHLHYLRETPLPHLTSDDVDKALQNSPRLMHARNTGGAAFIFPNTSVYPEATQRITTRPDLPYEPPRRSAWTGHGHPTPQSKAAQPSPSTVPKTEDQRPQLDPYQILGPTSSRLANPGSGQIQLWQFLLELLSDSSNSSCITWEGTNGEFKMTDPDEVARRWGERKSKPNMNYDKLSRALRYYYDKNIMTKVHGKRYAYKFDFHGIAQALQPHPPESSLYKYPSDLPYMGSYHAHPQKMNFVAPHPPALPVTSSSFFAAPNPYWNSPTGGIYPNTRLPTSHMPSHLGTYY
Outline: as §1

ELF1 = ELF1 (Homo sapiens, UniProt P32519 1-619); settings: protein: recombinant; tags: N-terminal GST; dsDNA, one strand shown
Outline: as §1

EHF = target: T5, EHF (Homo sapiens, UniProt Q9NZC4 1-300); settings: protein: recombinant; tags: N-terminal GST; dsDNA, one strand shown
T5 sequence: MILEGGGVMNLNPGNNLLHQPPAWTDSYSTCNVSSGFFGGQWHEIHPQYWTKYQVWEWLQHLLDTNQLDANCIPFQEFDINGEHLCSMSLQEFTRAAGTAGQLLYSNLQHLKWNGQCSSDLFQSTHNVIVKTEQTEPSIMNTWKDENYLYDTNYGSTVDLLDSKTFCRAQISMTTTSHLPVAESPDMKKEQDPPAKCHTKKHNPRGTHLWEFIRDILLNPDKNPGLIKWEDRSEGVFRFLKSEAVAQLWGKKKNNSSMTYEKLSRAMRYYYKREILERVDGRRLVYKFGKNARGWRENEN
Outline: as §1

SPI1 = SPI1 (Homo sapiens, UniProt P17947 1-270); settings: protein: recombinant; tags: N-terminal GST; dsDNA, one strand shown
Outline: as §1

SPIB = SPIB (Homo sapiens, UniProt Q01892 1-262); settings: protein: recombinant; tags: N-terminal GST; dsDNA, one strand shown
Outline: as §1

ELK3 = target: T6, ELK3 (Homo sapiens, UniProt P41970 1-407); settings: protein: recombinant; tags: N-terminal GST; dsDNA, one strand shown
T6 sequence: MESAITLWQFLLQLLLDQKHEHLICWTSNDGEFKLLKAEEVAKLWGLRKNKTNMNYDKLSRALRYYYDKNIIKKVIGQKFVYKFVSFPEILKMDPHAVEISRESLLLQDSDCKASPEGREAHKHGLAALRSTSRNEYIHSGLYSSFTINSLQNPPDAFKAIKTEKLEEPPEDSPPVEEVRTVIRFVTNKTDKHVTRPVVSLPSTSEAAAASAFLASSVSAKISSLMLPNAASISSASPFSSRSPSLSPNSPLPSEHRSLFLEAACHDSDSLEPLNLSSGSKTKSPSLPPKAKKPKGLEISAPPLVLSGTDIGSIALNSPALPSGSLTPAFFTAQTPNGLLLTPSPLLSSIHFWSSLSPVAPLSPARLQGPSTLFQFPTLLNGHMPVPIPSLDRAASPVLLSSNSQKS
Outline: as §1

FEV = target: T7, FEV (Homo sapiens, UniProt Q99581 1-238); settings: protein: recombinant; tags: N-terminal GST; dsDNA, one strand shown
T7 sequence: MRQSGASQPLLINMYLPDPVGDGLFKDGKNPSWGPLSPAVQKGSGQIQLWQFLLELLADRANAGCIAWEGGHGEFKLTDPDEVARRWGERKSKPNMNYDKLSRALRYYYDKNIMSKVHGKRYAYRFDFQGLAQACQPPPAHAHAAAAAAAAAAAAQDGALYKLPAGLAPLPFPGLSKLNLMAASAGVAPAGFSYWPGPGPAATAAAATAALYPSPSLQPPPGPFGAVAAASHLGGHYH
Outline: as §1

ETV5 = ETV5 (Homo sapiens, UniProt P41161 1-510); settings: protein: recombinant; tags: N-terminal GST; dsDNA, one strand shown
Outline: as §1

HSF1 = HSF1 (Homo sapiens, UniProt Q00613 1-529); settings: protein: recombinant; tags: N-terminal GST; chain copies: 3; dsDNA, one strand shown
Outline: as §1

ELF4 = ELF4 (Homo sapiens, UniProt Q99607 1-663); settings: protein: recombinant; tags: N-terminal GST; dsDNA, one strand shown
Outline: as §1

ELK4 = target: T8, ELK4 (Homo sapiens, UniProt P28324-2 1-405); settings: protein: recombinant; tags: N-terminal GST; dsDNA, one strand shown
T8 sequence: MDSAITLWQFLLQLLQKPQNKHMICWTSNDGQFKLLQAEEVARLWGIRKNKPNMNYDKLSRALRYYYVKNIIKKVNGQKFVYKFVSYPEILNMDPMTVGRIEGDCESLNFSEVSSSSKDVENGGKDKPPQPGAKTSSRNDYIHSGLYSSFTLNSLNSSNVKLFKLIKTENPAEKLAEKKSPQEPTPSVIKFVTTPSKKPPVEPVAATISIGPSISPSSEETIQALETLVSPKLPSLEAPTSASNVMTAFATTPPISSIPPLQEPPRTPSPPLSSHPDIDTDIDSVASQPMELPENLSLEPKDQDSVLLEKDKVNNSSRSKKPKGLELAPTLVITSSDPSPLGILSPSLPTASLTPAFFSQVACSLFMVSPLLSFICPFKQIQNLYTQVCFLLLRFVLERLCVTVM
Outline: as §1

ETV2 = target: T9, ETV2 (Homo sapiens, UniProt O00321 1-342); settings: protein: recombinant; tags: N-terminal GST; dsDNA, one strand shown
T9 sequence: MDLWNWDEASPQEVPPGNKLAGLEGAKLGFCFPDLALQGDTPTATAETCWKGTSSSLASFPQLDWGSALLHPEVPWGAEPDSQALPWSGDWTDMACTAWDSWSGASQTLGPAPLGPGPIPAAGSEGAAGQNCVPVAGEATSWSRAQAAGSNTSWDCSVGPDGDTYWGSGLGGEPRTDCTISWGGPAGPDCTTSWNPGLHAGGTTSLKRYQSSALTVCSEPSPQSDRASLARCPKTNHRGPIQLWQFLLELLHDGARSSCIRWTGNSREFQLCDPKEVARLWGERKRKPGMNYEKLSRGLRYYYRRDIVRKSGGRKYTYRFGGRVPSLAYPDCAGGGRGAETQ
Outline: as §1

ELF3 = target: T10, ELF3 (Homo sapiens, UniProt P78545 1-371); settings: protein: recombinant; tags: N-terminal GST; dsDNA, one strand shown
T10 sequence: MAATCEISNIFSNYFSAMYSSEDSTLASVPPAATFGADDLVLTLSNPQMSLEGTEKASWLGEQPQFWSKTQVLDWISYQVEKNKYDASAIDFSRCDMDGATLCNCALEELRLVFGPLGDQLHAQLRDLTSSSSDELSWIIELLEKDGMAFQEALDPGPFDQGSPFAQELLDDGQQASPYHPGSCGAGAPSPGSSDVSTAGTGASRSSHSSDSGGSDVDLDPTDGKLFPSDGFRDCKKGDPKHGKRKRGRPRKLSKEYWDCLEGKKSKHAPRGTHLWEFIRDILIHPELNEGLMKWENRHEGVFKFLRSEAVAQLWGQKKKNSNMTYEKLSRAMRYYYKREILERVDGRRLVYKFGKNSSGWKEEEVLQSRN
Outline: as §1

CRX = CRX (Homo sapiens, UniProt O43186 1-299); settings: protein: recombinant; tags: N-terminal GST; dsDNA, one strand shown
Outline: as §1

ETV1 = ETV1 (Homo sapiens, UniProt P50549 1-477); settings: protein: recombinant; tags: N-terminal GST; dsDNA, one strand shown
Outline: as §1

SPIB, sequence (Q01892 whole entry): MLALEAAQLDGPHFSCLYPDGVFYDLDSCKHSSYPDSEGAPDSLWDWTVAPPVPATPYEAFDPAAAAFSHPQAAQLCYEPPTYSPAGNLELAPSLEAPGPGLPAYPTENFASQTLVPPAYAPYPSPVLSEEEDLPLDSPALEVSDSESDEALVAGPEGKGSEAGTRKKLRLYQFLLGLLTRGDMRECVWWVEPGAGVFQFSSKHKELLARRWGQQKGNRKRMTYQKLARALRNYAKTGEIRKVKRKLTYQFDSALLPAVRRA
ETV1, sequence (P50549 whole entry): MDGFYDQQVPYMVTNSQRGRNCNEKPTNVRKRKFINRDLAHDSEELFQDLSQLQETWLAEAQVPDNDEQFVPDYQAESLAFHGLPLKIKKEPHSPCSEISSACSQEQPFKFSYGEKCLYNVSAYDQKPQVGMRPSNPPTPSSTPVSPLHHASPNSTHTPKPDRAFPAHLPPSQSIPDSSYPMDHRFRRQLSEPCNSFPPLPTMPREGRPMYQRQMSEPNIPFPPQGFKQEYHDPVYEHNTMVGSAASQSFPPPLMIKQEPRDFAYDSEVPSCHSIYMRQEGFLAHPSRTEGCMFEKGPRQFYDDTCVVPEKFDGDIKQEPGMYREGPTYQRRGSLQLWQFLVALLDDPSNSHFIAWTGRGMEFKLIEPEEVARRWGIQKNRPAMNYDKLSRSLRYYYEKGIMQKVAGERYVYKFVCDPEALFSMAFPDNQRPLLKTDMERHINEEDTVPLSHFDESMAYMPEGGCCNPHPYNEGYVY
ELF1, sequence (P32519 whole entry): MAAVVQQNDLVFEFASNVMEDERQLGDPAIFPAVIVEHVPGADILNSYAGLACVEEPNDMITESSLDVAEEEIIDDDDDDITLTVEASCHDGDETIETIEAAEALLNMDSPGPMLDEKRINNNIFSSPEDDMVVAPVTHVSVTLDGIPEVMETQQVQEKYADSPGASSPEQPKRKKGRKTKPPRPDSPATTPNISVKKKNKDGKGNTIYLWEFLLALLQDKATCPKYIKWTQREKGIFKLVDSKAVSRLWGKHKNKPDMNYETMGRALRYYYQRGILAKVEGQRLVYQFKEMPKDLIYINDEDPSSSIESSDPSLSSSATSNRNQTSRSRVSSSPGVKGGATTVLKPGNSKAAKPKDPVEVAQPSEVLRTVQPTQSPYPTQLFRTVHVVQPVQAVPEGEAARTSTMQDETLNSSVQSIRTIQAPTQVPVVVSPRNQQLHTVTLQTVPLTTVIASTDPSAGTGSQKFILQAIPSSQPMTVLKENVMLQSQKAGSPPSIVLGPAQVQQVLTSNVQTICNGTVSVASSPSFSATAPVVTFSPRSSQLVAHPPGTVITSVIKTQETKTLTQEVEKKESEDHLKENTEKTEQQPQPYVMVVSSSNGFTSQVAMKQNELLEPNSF
CRX, sequence (O43186 whole entry): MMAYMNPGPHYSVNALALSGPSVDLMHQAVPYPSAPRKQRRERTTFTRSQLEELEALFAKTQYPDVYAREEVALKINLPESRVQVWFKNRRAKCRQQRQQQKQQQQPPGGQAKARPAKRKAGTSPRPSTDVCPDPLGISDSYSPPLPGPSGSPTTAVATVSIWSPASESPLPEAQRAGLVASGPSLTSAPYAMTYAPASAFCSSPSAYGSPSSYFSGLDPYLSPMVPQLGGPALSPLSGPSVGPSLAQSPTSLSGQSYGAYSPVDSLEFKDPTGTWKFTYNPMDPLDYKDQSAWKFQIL
ETV5, sequence (P41161 whole entry): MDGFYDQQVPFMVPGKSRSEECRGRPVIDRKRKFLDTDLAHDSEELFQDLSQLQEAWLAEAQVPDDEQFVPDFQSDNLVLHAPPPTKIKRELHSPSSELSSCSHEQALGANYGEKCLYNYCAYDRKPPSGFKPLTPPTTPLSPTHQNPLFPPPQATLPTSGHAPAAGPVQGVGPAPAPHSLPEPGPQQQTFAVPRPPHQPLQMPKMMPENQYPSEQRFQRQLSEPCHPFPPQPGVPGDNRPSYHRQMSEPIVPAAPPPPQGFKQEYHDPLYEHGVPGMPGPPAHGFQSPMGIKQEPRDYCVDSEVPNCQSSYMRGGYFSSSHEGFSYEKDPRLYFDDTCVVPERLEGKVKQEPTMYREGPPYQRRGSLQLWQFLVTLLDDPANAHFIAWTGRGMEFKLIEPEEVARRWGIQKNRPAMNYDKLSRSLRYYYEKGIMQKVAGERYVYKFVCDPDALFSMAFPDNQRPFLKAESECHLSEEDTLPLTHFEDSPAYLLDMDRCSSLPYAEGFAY
ELF4, sequence (Q99607 whole entry): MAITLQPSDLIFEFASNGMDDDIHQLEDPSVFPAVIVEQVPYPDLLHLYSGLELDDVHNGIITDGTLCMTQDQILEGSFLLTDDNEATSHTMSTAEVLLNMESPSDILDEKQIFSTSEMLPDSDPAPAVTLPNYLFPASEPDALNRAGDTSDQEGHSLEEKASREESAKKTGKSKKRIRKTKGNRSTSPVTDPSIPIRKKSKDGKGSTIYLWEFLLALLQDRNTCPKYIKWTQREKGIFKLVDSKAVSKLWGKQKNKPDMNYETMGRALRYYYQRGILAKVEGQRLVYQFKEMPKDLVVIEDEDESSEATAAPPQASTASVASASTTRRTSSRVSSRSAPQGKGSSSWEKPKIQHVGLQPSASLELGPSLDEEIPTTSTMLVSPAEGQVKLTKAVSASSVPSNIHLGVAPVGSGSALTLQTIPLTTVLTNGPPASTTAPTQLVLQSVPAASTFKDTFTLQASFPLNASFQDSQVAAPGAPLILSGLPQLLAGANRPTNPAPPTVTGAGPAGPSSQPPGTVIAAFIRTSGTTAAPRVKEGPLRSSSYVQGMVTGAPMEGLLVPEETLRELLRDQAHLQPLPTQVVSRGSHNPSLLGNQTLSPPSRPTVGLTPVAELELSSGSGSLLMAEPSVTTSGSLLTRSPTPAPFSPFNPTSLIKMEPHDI
HSF1, sequence (Q00613 whole entry): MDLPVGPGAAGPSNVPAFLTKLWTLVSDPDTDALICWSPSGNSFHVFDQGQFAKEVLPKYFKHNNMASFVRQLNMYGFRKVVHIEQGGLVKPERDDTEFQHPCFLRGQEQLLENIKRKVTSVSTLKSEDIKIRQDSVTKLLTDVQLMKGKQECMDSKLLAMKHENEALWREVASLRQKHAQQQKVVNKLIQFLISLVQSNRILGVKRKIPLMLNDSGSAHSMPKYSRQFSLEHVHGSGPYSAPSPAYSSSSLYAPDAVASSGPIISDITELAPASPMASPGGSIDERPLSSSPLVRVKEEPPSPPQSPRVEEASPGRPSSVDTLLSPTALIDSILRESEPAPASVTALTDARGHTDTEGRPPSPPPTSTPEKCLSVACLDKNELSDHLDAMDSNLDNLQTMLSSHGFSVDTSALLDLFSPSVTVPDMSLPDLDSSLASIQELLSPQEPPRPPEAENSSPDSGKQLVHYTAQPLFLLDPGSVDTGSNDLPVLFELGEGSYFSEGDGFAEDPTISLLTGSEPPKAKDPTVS

AACCAT
binding signal (FLI1): 1.14 fold enrichment (6-mer frequency, TF over GST control)
binding signal (ELK1): 1.17 fold enrichment (6-mer frequency, TF over GST control)
binding signal (GABPA): 1.16 fold enrichment (6-mer frequency, TF over GST control)
binding signal (ERG): 1.2 fold enrichment (6-mer frequency, TF over GST control)
binding signal (ELF1): 1.18 fold enrichment (6-mer frequency, TF over GST control)
binding signal (EHF): 1.22 fold enrichment (6-mer frequency, TF over GST control)
binding signal (SPI1): 1.12 fold enrichment (6-mer frequency, TF over GST control)
binding signal (SPIB): 1.12 fold enrichment (6-mer frequency, TF over GST control)
binding signal (ELK3): 1.28 fold enrichment (6-mer frequency, TF over GST control)
binding signal (FEV): 1.15 fold enrichment (6-mer frequency, TF over GST control)
binding signal (ETV5): 1.15 fold enrichment (6-mer frequency, TF over GST control)
binding signal (HSF1): 1.15 fold enrichment (6-mer frequency, TF over GST control)
binding signal (ELF4): 1.15 fold enrichment (6-mer frequency, TF over GST control)
binding signal (ELK4): 1.21 fold enrichment (6-mer frequency, TF over GST control)
binding signal (ETV2): 1.2 fold enrichment (6-mer frequency, TF over GST control)
binding signal (ELF3): 1.1 fold enrichment (6-mer frequency, TF over GST control)
binding signal (CRX): 1.05 fold enrichment (6-mer frequency, TF over GST control)
binding signal (ETV1): 1.06 fold enrichment (6-mer frequency, TF over GST control)

AAAGCT
binding signal (FLI1): 1.06 fold enrichment (6-mer frequency, TF over GST control)
binding signal (ELK1): 1.09 fold enrichment (6-mer frequency, TF over GST control)
binding signal (GABPA): 1.08 fold enrichment (6-mer frequency, TF over GST control)
binding signal (ERG): 1.08 fold enrichment (6-mer frequency, TF over GST control)
binding signal (ELF1): 1.09 fold enrichment (6-mer frequency, TF over GST control)
binding signal (SPI1): 1.01 fold enrichment (6-mer frequency, TF over GST control)
binding signal (SPIB): 1.06 fold enrichment (6-mer frequency, TF over GST control)
binding signal (ELK3): 1.01 fold enrichment (6-mer frequency, TF over GST control)
binding signal (FEV): 1.1 fold enrichment (6-mer frequency, TF over GST control)
binding signal (ETV5): 1.08 fold enrichment (6-mer frequency, TF over GST control)
binding signal (HSF1): 1.32 fold enrichment (6-mer frequency, TF over GST control)
binding signal (ELF4): 1.06 fold enrichment (6-mer frequency, TF over GST control)
binding signal (ELK4): 1.13 fold enrichment (6-mer frequency, TF over GST control)
binding signal (ETV2): 1.01 fold enrichment (6-mer frequency, TF over GST control)
binding signal (ELF3): 1.2 fold enrichment (6-mer frequency, TF over GST control)
binding signal (CRX): 1.64 fold enrichment (6-mer frequency, TF over GST control)
binding signal (ETV1): 1.06 fold enrichment (6-mer frequency, TF over GST control)
